In PubChem BioAssay (NCI):
Several values for one entry are separate records, joined by “and”; a condition that tells them apart may be missing. Identical values can stand only once. The panel holds about 79,000 compounds, 15% with a hit somewhere; the sample as a whole holds those more often. Some compounds were tested as several samples or in several runs, with calls that do not always agree. Activity calls are given as the source filed them. Cut-off read from the data, not from the text of the source: active = growth inhibition above about 70%; inactive = the rest.

Key:
[1] = NCI Yeast Anticancer Drug Screen. Data for the rad52 strain (AID 147);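 note: 0% = growth of vehicle-treated control cultures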; settings: S. cerevisiae rad52 mutant growth inhibition, stronger effect = higher value
In short: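 Inhibition of yeast growth, referenced to vehicle controls, was the measured output for a strain with defective DNA damage repair.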

[2] = NCI Yeast Anticancer Drug Screen. Data for the wt1 strain (AID 149);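 note: 0% = growth of vehicle-treated wt1 cultures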; settings: S. cerevisiae wt1 strain (SPY 50644) growth inhibition, stronger effect = higher value
In short: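 The wt1 strain was treated with compounds, and growth was compared with vehicle-treated cultures to give inhibition.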

[3] = NCI Yeast Anticancer Drug Screen. Data for the rad50EPP+ strain (AID 151);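 note: 0% = growth of vehicle-treated control cultures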; settings: S. cerevisiae rad50 mutant strain, stronger effect = higher value
In short: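 Genetically defined yeast (rad50EPP+, DNA damage repair alteration) is grown with compound, and inhibition of growth is expressed relative to vehicle-treated controls.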

[4] = NCI Yeast Anticancer Drug Screen. Data for the rad50 strain (AID 155);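 note: 0% = growth of vehicle-only cultures of the same strain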; settings: S. cerevisiae rad50 strain growth inhibition, stronger effect = higher value
In short: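 Cells are treated with compound, grown, and their growth is then scored against vehicle-only cultures of the same repair-deficient yeast strain.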

[5] = NCI Yeast Anticancer Drug Screen. Data for the mec2-1 strain (AID 157); settings: S. cerevisiae mec2-1 strain, stronger effect = higher value
In short: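 Each compound was tested on mec2-1 yeast, a strain altered in DNA damage repair or cell cycle control. Growth inhibition is reported relative to vehicle.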

[6] = NCI Yeast Anticancer Drug Screen. Data for the rad14 strain (AID 159);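 note: 0% = growth of vehicle-treated control cultures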; settings: S. cerevisiae rad14 strain growth inhibition, stronger effect = higher value
In short: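 Readout: yeast growth inhibition, referenced to vehicle-only cultures. Strain bears a defined alteration in DNA damage repair.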

[7] = NCI Yeast Anticancer Drug Screen. Data for the sgs1 mgt1 strain (AID 161);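 note: 0% = growth of cultures given vehicle only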; settings: S. cerevisiae sgs1 mgt1 strain, stronger effect = higher value
In short: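 Test agents were incubated with a DNA-repair-mutant yeast strain. Growth was then read and compared against vehicle-treated controls.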

[8] = NCI Yeast Anticancer Drug Screen. Data for the CLN2oe strain (AID 163);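 note: 0% = growth of vehicle-only control cultures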; settings: S. cerevisiae CLN2oe strain, stronger effect = higher value
In short: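 First, the altered yeast strain was treated with each compound; second, its growth was measured; finally, inhibition was derived by comparison with vehicle controls.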

[9] = NCI Yeast Anticancer Drug Screen. Data for the cln2 rad14 strain (AID 165);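 note: 0% = growth equal to vehicle treated cultures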; settings: S. cerevisiae cln2 rad14 strain, stronger effect = higher value
In short: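 Test compounds were added to cln2 rad14 yeast cultures; inhibition of growth was then determined by comparison with vehicle treatment.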

[10] = NCI Yeast Anticancer Drug Screen. Data for the bub3 strain (AID 167); settings: S. cerevisiae bub3 mutant strain, stronger effect = higher value
In short: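 Part of a panel of yeast mutants defective in DNA damage repair or cell cycle regulation. Each strain is grown with compound, and inhibition is calculated relative to solvent-treated cultures.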

[11] = NCI Yeast Anticancer Drug Screen. Data for the wt2 strain (AID 169);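 note: 0% = growth of vehicle-treated yeast cultures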; settings: S. cerevisiae wt2 strain growth inhibition, stronger effect = higher value
In short: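 The panel's yeast strains carry defined changes in DNA repair or cell cycle genes. Each strain is grown with compound, and growth loss is scored relative to vehicle.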

[12] = NCI Yeast Anticancer Drug Screen. Data for the mlh1 strain (AID 171);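 note: 0% = growth of vehicle-treated control cultures of the same strain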; settings: S. cerevisiae mlh1 strain growth inhibition, stronger effect = higher value
In short: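 Inhibition values reflect reduced yeast growth in the presence of compound, referenced to vehicle controls, using a strain chosen for its alteration in DNA repair or cell cycle control.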

[13] = NCI Yeast Anticancer Drug Screen. Data for the sgs1 strain (AID 173);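 note: 0% = growth of vehicle-only control cultures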; settings: S. cerevisiae sgs1 mutant, stronger effect = higher value
In short: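 Vehicle-treated cultures served as reference for growth inhibition of a yeast strain altered in DNA damage repair or cell cycle control after compound exposure.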

[14] = NCI Yeast Anticancer Drug Screen. Data for the mlh1 rad18 strain (AID 175); settings: S. cerevisiae mlh1 rad18 strain growth inhibition, stronger effect = higher value
In short: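 Inhibition values reflect reduced growth of mutant yeast versus vehicle-treated controls following compound exposure; the mutations affect DNA damage repair.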

[15] = NCI Yeast Anticancer Drug Screen. Data for the rad18 strain (AID 177); settings: S. cerevisiae rad18 mutant growth inhibition, stronger effect = higher value
In short: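 Steps: expose repair-mutant yeast to compound; measure growth; express as inhibition relative to vehicle control.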

[16] = at 5.0 µM (retest, dose inferred, filed as 0.5)
[17] = at 50.0 µM (retest, dose inferred, filed as 5.0)

Measured: growth inhibition

CC(C)c1cccc(O)c(=O)c1
inactive: [1]; at 1.2 µM 2% | [1]; at 3.7 µM -3% | [1]; at 11.0 µM 0% | [1]; at 33.0 µM 18% | [2]; at 1.2 µM -1% | [2]; at 3.7 µM -1% | [2]; at 11.0 µM -1% | [2]; at 33.0 µM 38% | [3]; at 1.2 µM 5% | [3]; at 3.7 µM 8% | [3]; at 11.0 µM -20% | [3]; at 33.0 µM 13% | [4]; at 1.2 µM -7% | [4]; at 3.7 µM -9% | [4]; [16] -1% and 2% | [4]; at 11.0 µM -8% | [4]; at 33.0 µM 27% | [5]; at 1.2 µM -1% | [5]; at 3.7 µM 2% | [5]; [16] -43% and 0% | [5]; at 11.0 µM 6% | [5]; at 33.0 µM 47% | [6]; at 1.2 µM 6% | [6]; at 3.7 µM 4% | [6]; at 11.0 µM 9% | [7]; [16] -2% and 9% | [8]; at 1.2 µM 3% | [8]; at 3.7 µM 4% | [8]; at 11.0 µM 2% | [8]; at 33.0 µM 25% | [9]; [16] -4% and 4% | [10]; at 1.2 µM 5% | [10]; at 3.7 µM -2% | [10]; [16] -7% and 0% | [10]; at 11.0 µM -4% | [10]; at 33.0 µM 13% | [11]; at 1.2 µM 9% | [11]; at 3.7 µM 14% | [11]; at 11.0 µM 13% | [12]; at 1.2 µM -6% | [12]; at 3.7 µM -1% | [12]; at 11.0 µM 2% | [12]; at 33.0 µM 46% | [13]; at 1.2 µM -3% | [13]; at 3.7 µM -11% | [13]; at 11.0 µM -1% | [13]; at 33.0 µM 60% | [14]; [16] -3% and 7% | [15]; at 1.2 µM -6% | [15]; at 3.7 µM 1% | [15]; at 11.0 µM 2% | [15]; at 33.0 µM 18%
47% (inactive) and 100% (active): [5]; [17]
12% (inactive) and 99% (active): [9]; [17]
active: [1]; at 100.0 µM 99% | [2]; at 100.0 µM 98% | [3]; at 100.0 µM 98% | [4]; at 50.0 µM 98.5% and 92.5% | [4]; at 100.0 µM 98% | [5]; at 50.0 µM 99% and 94.2% | [5]; at 100.0 µM 98% | [6]; at 33.0 µM 74% | [6]; at 100.0 µM 99% | [7]; at 50.0 µM 93.9% and 93.2% | [8]; at 100.0 µM 98% | [9]; at 50.0 µM 96.3% and 89.7% | [10]; at 50.0 µM 99.3% and 93.2% | [10]; at 100.0 µM 98% | [11]; at 33.0 µM 70% | [11]; at 100.0 µM 99% | [12]; at 100.0 µM 99% | [13]; at 100.0 µM 98% | [14]; at 50.0 µM 98.4% and 91.7% | [15]; at 100.0 µM 98%
18% (inactive) and 99% (active): [10]; [17]
40% (inactive) and 99% (active): [14]; [17]
52% (inactive) and 99% (active): [4]; [17]
36% (inactive) and 99% (active): [7]; [17]

CCN(CC)N=Nc1c(C(N)=O)n[nH]c1C
active: [1]; at 100.0 µM 93% | [3]; at 100.0 µM 80% | [4]; at 50.0 µM 85.3% | [4]; at 100.0 µM 92% | [15]; at 100.0 µM 83%
inactive: [1]; at 1.2 µM 0% | [1]; at 3.7 µM -3% | [1]; at 11.0 µM 8% | [1]; at 33.0 µM 47% | [2]; at 1.2 µM -6% | [2]; at 3.7 µM -5% | [2]; at 11.0 µM -7% | [2]; at 33.0 µM -5% | [2]; at 100.0 µM 0% | [3]; at 1.2 µM -2% | [3]; at 3.7 µM 3% | [3]; at 11.0 µM 5% | [3]; at 33.0 µM 31% | [4]; at 1.2 µM -10% | [4]; at 3.7 µM -8% | [4]; [16] -138% | [4]; at 11.0 µM 9% | [4]; at 33.0 µM 54% | [4]; [17] 56% | [5]; at 1.2 µM 2% | [5]; at 3.7 µM 1% | [5]; [16] -46% | [5]; at 11.0 µM 8% | [5]; at 33.0 µM 2% | [5]; [17] -40% | [5]; at 50.0 µM 15.8% | [5]; at 100.0 µM 27% | [6]; at 1.2 µM -2% | [6]; at 3.7 µM 1% | [6]; at 11.0 µM 0% | [6]; at 33.0 µM 3% | [6]; at 100.0 µM 23% | [7]; [16] -62% | [7]; [17] -35% | [7]; at 50.0 µM -0.05% | [8]; at 1.2 µM -5% | [8]; at 3.7 µM 1% | [8]; at 11.0 µM 0% | [8]; at 33.0 µM 0% | [8]; at 100.0 µM 4% | [9]; [16] -55% | [9]; [17] -63% | [9]; at 50.0 µM -29.2% | [10]; at 1.2 µM -15% | [10]; at 3.7 µM -12% | [10]; [16] -65% | [10]; at 11.0 µM -9% | [10]; at 33.0 µM -9% | [10]; [17] -84% | [10]; at 50.0 µM -22.8% | [10]; at 100.0 µM -2% | [11]; at 1.2 µM -1% | [11]; at 3.7 µM 0% | [11]; at 11.0 µM -1% | [11]; at 33.0 µM -1% | [11]; at 100.0 µM 2% | [12]; at 1.2 µM 6% | [12]; at 3.7 µM -6% | [12]; at 11.0 µM -5% | [12]; at 33.0 µM -2% | [12]; at 100.0 µM -3% | [13]; at 1.2 µM -1% | [13]; at 3.7 µM -1% | [13]; at 11.0 µM -2% | [13]; at 33.0 µM 9% | [13]; at 100.0 µM 43% | [14]; [16] -124% | [14]; [17] -75% | [14]; at 50.0 µM 40.4% | [15]; at 1.2 µM -2% | [15]; at 3.7 µM 0% | [15]; at 11.0 µM 6% | [15]; at 33.0 µM 23%
